For one sequence, binding signal results are on record in paper PMC7862700, “An all-to-all approach to the identification of sequence-specific readers for epigenetic DNA modifications on cytosine”.

Common to all, as to test: DAPPL (digital affinity profiling via proximity ligation, sequencing); 10 mM Tris-HCl pH 7.5, 50 mM NaCl, 1 mM DTT, 4% glycerol, room temperature, 30 min; GST-TFs on glutathione beads, 16-mer random dsDNA library, 0.1% formaldehyde crosslink after washing; high values mean tight binding
The target of one test is T1, FEV (Homo sapiens, UniProt Q99581 1-238).
T1 sequence: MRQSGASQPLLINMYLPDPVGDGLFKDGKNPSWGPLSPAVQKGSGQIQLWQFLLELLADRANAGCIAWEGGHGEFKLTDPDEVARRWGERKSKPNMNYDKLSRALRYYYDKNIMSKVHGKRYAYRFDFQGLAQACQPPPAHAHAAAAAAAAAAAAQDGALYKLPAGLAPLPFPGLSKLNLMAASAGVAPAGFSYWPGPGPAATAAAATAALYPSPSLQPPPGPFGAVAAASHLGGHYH
Particulars: protein: recombinant; tags: N-terminal GST; dsDNA, one strand shown. Put shortly:
(§1)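 Human transcription factors fused to GST were expressed in yeast, captured on glutathione beads, given DNA barcodes and pooled with a GST-only negative control. Pools were incubated with 200 nmole of a 16-mer random double-stranded DNA library in Tris/NaCl/DTT/glycerol buffer at room temperature for 30 min. They were then washed, crosslinked with 0.1% formaldehyde, proximity-ligated (BsaI/T4 ligase, 1 h, 37 °C), PCR-amplified and sequenced on an Illumina NextSeq500. Binding signal is each 6-mer's read frequency for a factor divided by its frequency for the GST control.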

The target of another test is ETV5 (Homo sapiens, UniProt P41161 1-510). The note with it: protein: recombinant; tags: N-terminal GST; dsDNA, one strand shown. In short, it runs like this: as §1
Chain of ETV5 (P41161 whole entry): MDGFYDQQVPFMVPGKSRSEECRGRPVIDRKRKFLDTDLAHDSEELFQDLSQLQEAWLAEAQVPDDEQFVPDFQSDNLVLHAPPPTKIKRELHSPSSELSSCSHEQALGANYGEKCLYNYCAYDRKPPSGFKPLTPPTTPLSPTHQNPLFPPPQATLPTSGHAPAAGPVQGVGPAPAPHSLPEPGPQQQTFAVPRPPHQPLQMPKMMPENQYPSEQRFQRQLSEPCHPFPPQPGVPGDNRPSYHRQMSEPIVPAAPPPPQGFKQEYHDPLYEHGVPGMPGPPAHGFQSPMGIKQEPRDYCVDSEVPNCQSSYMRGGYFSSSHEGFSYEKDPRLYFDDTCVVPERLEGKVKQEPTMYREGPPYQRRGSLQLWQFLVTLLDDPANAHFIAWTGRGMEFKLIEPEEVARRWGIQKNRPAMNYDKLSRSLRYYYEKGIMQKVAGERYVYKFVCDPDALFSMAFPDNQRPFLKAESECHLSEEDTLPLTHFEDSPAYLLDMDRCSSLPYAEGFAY
The next test addresses HSF1 (Homo sapiens, UniProt Q00613 1-529). Particulars: protein: recombinant; tags: N-terminal GST; chain copies: 3; dsDNA, one strand shown. Put shortly:
as §1

In another test the target is T2, SPIC (Homo sapiens, UniProt Q8N5J4 1-248).
T2 sequence: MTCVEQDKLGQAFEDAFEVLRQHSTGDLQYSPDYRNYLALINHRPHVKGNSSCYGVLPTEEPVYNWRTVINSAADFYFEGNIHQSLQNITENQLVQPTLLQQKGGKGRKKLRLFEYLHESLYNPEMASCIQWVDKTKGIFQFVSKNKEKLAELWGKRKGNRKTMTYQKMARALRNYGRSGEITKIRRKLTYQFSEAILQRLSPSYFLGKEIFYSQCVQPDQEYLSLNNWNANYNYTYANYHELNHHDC
The note with it: protein: recombinant; tags: N-terminal GST; dsDNA, one strand shown. In short, it runs like this: as §1

The next test addresses ELF4 (Homo sapiens, UniProt Q99607 1-663). Particulars: protein: recombinant; tags: N-terminal GST; dsDNA, one strand shown. In short, it runs like this: as §1
A further test deals with T3, ELK4 (Homo sapiens, UniProt P28324-2 1-405).
T3 sequence: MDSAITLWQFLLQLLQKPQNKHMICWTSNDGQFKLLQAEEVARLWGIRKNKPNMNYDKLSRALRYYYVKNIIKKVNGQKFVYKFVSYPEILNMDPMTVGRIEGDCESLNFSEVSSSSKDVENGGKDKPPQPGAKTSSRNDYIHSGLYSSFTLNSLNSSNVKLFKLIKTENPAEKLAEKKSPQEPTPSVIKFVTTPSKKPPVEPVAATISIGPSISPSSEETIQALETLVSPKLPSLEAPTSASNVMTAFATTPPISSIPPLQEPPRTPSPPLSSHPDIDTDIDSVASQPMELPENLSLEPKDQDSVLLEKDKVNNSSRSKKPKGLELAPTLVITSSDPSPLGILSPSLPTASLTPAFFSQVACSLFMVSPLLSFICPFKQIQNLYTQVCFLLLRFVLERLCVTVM
Particulars: protein: recombinant; tags: N-terminal GST; dsDNA, one strand shown. Put shortly:
as §1

A further test has as its target T4, ETV2 (Homo sapiens, UniProt O00321 1-342).
T4 sequence: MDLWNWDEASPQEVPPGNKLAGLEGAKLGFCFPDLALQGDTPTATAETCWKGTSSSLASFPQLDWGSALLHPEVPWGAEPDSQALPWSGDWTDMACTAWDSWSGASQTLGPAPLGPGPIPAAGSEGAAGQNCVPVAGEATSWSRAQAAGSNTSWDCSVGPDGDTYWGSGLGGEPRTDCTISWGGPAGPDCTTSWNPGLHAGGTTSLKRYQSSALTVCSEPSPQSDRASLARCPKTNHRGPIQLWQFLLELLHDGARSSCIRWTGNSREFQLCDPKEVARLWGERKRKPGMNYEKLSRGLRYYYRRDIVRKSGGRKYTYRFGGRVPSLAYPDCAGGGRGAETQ
The note with it: protein: recombinant; tags: N-terminal GST; dsDNA, one strand shown. Put shortly: as §1

The target in the next test is T5, ELF3 (Homo sapiens, UniProt P78545 1-371).
T5 sequence: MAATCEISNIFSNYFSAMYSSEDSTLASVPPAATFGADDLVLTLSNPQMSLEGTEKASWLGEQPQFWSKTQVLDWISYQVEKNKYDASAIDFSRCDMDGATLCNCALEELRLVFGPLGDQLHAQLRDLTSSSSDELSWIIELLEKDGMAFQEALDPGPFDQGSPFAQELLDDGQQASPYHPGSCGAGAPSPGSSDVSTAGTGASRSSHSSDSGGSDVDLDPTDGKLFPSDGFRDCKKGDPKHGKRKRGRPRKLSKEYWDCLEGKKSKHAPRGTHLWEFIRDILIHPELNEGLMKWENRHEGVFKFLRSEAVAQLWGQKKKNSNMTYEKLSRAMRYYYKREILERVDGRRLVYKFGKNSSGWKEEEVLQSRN
The note with it: protein: recombinant; tags: N-terminal GST; dsDNA, one strand shown. In short, it runs like this:
as §1

In the next test the target is CRX (Homo sapiens, UniProt O43186 1-299). The note with it: protein: recombinant; tags: N-terminal GST; dsDNA, one strand shown. In short, it runs like this: as §1
Chain of CRX (O43186 whole entry): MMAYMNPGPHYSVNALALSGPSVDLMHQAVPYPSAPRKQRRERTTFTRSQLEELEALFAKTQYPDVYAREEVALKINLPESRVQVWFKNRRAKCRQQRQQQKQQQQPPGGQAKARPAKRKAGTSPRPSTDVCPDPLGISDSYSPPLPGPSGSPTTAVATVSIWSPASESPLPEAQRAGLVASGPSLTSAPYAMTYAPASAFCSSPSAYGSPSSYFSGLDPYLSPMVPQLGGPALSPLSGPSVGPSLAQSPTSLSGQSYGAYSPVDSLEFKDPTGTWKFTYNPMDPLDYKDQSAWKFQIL
For a further test, the target named is ETV1 (Homo sapiens, UniProt P50549 1-477). Particulars: protein: recombinant; tags: N-terminal GST; dsDNA, one strand shown. In short, it runs like this: as §1
Chain of ETV1 (P50549 whole entry): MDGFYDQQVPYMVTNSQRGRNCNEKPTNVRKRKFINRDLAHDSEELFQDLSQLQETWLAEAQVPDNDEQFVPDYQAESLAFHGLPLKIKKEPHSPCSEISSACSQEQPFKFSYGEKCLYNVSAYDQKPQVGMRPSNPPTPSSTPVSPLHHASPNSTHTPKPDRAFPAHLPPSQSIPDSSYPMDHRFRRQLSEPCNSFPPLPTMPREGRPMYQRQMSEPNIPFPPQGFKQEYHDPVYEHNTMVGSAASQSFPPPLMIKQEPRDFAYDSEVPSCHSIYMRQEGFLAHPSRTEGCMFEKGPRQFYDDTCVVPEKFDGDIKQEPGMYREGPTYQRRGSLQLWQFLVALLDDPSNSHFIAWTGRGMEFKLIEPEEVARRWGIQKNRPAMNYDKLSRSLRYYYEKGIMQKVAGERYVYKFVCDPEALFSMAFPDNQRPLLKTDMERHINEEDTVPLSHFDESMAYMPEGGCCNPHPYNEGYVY
The target in the next test is T6, ERF (Homo sapiens, UniProt P50548 1-548).
T6 sequence: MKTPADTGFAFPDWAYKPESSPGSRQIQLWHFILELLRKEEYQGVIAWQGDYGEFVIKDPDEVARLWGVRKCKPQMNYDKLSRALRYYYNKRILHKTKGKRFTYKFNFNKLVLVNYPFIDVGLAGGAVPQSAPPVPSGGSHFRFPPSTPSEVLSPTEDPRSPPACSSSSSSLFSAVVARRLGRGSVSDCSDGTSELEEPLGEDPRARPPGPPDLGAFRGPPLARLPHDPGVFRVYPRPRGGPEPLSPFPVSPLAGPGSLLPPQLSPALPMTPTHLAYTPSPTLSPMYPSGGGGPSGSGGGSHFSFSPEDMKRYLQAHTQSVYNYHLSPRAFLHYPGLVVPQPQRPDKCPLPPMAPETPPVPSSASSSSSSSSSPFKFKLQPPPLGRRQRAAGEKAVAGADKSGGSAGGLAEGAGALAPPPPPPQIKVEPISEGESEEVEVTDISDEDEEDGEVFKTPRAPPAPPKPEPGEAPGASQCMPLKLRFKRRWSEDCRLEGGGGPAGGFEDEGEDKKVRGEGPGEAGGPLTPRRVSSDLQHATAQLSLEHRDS
The note with it: protein: recombinant; tags: N-terminal GST; dsDNA, one strand shown. In short, it runs like this: as §1

The next test addresses T7, ETV3L (Homo sapiens, UniProt Q6ZN32 1-361).
T7 sequence: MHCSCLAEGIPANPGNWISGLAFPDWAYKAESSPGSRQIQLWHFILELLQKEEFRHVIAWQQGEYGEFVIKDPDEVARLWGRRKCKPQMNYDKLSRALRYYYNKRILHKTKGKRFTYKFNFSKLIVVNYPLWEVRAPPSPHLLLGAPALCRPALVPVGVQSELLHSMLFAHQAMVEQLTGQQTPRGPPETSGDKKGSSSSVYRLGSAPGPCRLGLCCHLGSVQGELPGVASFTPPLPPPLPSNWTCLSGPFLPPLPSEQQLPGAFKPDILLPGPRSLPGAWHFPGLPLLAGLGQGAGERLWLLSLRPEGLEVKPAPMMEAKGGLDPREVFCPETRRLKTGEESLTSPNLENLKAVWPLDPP
The note with it: protein: recombinant; tags: N-terminal GST; dsDNA, one strand shown. In short, it runs like this:
as §1

The target of a further test is T8, ETS2 (Homo sapiens, UniProt P15036 1-469).
T8 sequence: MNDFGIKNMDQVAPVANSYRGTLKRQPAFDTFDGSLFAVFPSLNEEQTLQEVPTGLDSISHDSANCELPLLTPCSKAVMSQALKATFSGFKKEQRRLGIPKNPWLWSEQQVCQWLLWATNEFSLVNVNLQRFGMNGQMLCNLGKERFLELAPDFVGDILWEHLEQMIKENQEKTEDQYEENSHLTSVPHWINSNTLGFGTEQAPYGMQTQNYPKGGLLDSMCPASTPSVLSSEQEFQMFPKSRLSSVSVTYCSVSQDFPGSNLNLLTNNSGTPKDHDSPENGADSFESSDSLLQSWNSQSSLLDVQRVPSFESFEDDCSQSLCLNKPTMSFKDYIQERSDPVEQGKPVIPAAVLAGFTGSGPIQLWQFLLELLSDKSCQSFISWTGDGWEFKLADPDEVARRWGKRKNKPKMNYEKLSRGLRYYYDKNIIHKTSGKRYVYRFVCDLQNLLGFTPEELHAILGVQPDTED
The note with it: protein: recombinant; tags: N-terminal GST; dsDNA, one strand shown. In short, it runs like this: as §1

A further test concerns the target T9, SPDEF (Homo sapiens, UniProt O95238 1-335).
T9 sequence: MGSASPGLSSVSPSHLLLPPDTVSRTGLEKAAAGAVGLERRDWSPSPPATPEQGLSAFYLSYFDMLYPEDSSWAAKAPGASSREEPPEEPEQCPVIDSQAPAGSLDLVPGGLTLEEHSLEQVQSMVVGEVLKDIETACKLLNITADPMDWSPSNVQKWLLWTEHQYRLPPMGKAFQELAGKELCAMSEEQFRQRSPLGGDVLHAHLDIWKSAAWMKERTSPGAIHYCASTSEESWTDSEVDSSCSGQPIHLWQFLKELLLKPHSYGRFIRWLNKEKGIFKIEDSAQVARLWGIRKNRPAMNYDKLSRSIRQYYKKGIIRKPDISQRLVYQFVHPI
The note with it: protein: recombinant; tags: N-terminal GST; dsDNA, one strand shown. In short, it runs like this: as §1

For a further test, the target named is T10, ETV7 (Homo sapiens, UniProt Q9Y603 1-341).
T10 sequence: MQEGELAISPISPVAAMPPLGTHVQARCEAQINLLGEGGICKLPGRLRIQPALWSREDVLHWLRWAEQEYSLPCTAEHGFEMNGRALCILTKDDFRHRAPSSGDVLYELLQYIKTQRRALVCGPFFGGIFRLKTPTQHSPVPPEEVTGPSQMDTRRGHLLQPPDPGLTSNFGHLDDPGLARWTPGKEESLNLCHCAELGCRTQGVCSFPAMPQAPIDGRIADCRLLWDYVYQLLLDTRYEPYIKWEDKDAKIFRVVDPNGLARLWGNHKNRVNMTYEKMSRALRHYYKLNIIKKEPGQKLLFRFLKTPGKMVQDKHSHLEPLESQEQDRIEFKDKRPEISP
The note with it: protein: recombinant; tags: N-terminal GST; dsDNA, one strand shown. In short, it runs like this: as §1

The target of a further test is T11, ELF5 (Homo sapiens, UniProt Q9UKW6-2 1-255).
T11 sequence: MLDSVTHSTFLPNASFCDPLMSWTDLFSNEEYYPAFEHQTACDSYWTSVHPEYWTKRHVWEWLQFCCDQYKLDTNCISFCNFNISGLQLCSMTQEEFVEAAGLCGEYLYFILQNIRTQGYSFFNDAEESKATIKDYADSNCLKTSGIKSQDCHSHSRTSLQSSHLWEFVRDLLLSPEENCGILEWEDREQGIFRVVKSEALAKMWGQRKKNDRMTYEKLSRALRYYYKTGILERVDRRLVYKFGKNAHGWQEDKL
Particulars: protein: recombinant; tags: N-terminal GST; dsDNA, one strand shown. In short, it runs like this:
as §1

Another test has as its target T12, ETV3 (Homo sapiens, UniProt P41162-2 1-143).
T12 sequence: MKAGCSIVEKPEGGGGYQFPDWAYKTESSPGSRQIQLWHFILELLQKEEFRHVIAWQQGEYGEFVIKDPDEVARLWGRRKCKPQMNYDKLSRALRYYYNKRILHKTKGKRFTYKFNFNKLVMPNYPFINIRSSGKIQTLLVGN
The note with it: protein: recombinant; tags: N-terminal GST; dsDNA, one strand shown. In short, it runs like this:
as §1

In a further test the target is ETV6 (Homo sapiens, UniProt P41212 1-452). Particulars: protein: recombinant; tags: N-terminal GST; dsDNA, one strand shown. In short, it runs like this:
as §1

Chain of ELF4 (Q99607 whole entry): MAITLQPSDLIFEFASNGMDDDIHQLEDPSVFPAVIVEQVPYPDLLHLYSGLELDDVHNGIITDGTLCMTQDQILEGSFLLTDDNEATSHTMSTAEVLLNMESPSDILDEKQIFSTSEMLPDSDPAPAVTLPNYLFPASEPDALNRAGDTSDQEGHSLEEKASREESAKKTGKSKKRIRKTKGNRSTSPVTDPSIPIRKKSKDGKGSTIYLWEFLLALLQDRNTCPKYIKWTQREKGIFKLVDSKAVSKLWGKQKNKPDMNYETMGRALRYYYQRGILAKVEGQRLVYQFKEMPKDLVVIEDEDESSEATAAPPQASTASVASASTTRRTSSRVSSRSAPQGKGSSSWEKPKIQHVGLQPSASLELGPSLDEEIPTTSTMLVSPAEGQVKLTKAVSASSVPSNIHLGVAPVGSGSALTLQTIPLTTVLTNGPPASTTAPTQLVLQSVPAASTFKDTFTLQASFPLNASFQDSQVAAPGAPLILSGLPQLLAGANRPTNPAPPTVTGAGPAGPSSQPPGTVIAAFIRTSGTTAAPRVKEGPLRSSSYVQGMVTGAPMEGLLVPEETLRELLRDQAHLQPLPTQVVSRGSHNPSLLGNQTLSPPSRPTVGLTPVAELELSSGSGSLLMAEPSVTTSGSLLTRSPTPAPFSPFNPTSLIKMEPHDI
Chain of HSF1 (Q00613 whole entry): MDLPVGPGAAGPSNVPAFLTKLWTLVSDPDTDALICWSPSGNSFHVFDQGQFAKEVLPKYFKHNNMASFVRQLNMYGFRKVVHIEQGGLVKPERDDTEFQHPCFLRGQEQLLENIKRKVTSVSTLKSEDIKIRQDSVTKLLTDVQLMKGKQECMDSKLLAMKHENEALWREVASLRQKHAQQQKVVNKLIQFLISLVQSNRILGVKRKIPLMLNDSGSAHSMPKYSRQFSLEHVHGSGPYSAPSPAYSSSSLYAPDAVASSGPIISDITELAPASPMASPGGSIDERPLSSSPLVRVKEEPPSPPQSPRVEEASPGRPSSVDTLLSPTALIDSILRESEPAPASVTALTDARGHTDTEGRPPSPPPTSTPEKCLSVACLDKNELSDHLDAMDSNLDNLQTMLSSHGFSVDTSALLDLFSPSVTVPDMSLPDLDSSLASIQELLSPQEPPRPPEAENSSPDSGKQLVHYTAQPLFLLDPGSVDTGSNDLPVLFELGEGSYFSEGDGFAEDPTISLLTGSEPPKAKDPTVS
Chain of ETV6 (P41212 whole entry): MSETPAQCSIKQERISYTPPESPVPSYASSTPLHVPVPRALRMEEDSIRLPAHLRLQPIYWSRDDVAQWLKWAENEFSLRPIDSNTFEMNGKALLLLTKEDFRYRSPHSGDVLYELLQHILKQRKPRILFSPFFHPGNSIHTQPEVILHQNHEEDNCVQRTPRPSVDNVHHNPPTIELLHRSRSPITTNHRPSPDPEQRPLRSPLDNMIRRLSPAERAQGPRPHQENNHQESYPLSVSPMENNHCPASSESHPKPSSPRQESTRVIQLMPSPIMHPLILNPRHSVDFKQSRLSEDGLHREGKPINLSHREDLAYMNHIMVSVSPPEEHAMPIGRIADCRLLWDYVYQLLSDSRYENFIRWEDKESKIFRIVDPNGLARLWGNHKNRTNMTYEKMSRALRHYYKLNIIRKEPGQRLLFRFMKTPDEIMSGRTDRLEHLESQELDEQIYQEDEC

For the sequence TCTCTT, the binding signal in the test with FEV is 1.41 fold enrichment (6-mer frequency, TF over GST control); with ETV5 it was 1.39 fold enrichment (6-mer frequency, TF over GST control); with HSF1, 1.39 fold enrichment (6-mer frequency, TF over GST control); with SPIC it was 1.34 fold enrichment (6-mer frequency, TF over GST control); in the test with ELF4, 1.34 fold enrichment (6-mer frequency, TF over GST control); with ELK4, 1.49 fold enrichment (6-mer frequency, TF over GST control). In addition, the binding signal was 1.37 fold enrichment (6-mer frequency, TF over GST control) with ETV2; 1.28 fold enrichment (6-mer frequency, TF over GST control) with ELF3; 1.58 fold enrichment (6-mer frequency, TF over GST control) in the test with CRX; 1.42 fold enrichment (6-mer frequency, TF over GST control) in the test with ETV1; 1.37 fold enrichment (6-mer frequency, TF over GST control) with ERF; 1.49 fold enrichment (6-mer frequency, TF over GST control) in the test with ETV3L. Moreover, the binding signal was 1.37 fold enrichment (6-mer frequency, TF over GST control) with ETS2; 1.32 fold enrichment (6-mer frequency, TF over GST control) with SPDEF; 1.17 fold enrichment (6-mer frequency, TF over GST control) with ETV7; 1.39 fold enrichment (6-mer frequency, TF over GST control) with ELF5; 1.44 fold enrichment (6-mer frequency, TF over GST control) with ETV3; 1.36 fold enrichment (6-mer frequency, TF over GST control) with ETV6.
